Experimental data published in PubChem BioAssay (Tox21).
“And” between values parts separate entries of the source, which are not always exact repeats. Equal values may be shown once. Records with an inconclusive call do not appear. The source made the active and inactive calls. Unless noted, calls follow the shape of the dose curve; as a rule, active = well fitted curve in the direction sought with a large enough effect in the repeat runs; inconclusive = weak or mixed curves; inactive = no such curve, though single readings can be large; an effect the other way counts as inactive or inconclusive.

Legend:
[1] = qHTS assay to identify small molecule agonists of the hypoxia (HIF-1) signaling pathway - cell viability counter screen (AID 1224844; calls by dose curve; also: nearly all actives have a fitted effect of over 50% in size)
Method in brief: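 Cytotoxicity measured by CellTiter-Glo ATP luminescence in the wells also read for beta-lactamase signal. Cells were HRE-bla ME-180 (2,000/well, 0.5% dialyzed FBS), exposed to compounds for 17 h at 37C.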

[2] = qHTS assay to identify small molecule agonists of H2AX (AID 1224845; active = well fitted activation curve with a large enough effect in the signal ratio in the repeat runs, not every such curve was filed as active; the % refers to the signal ratio)
Method in brief: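 Phospho-H2AX Ser139 measured by HTRF (ex 320 nm; em 665 and 620 nm) after 24 hr antibody incubation. Compounds, 15 concentrations, 0.76% DMSO, were applied to CHO-K1 cells for 3hr at 37C before lysis.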

[3] = qHTS assay to identify small molecule agonists of the hypoxia (HIF-1) signaling pathway (AID 1224846; active = well fitted activation curve with a large enough effect in the signal ratio in the repeat runs, not every such curve was filed as active; the % refers to the signal ratio)
Method in brief: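 Compounds added to ME-180 cells carrying hypoxia-response-element beta-lactamase reporter (0.5% dialyzed FBS, 5 h preplating), 17 h at 37C; agonist activity detected by CCF4-AM B/G FRET read-out.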

[4] = qHTS assay to identify small molecule agonists of H2AX - cell viability counter screen (AID 1224847; calls by dose curve; also: nearly all actives have a fitted effect of over 30% in size; also: potency is read from the fitted curve at half-maximal effect;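 as to activity change, negative = cytotoxicity: wild-type CHO-K1 cells; top concentration of the series differs between compounds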)
Method in brief: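 CHO-K1 cells plated overnight at 37C, then exposed 3 h at 37C to compounds at 15 concentrations (0.76% DMSO final). Viability by CellTiter-Glo luminescence after 30 min at room temperature.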

[5] = qHTS assay to identify small molecule antagonists of the estrogen related receptor (ERR) signaling pathway from Tox21 library (AID 1224848); also: nearly all actives have a fitted effect of over 50% in size; also: potency is read from the fitted curve at half-maximal effect
Method in brief: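 Luciferase luminescence (ONE-Glo, 30 min room temperature) was the read-out. Cells of the NTP-supplied ERR line, 2,000 per well, were given 6 h at 37 C before compound addition in DMSO and 18 h exposure at 37 C.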

[6] = qHTS assay to identify small molecule agonists of the estrogen related receptor (ERR) signaling pathway from Tox21 library (AID 1224849; calls by dose curve; also: nearly all actives have a fitted effect of over 15% in size); conditions: ERR reporter cell line, ONE-Glo luciferase, 18 h; at 92.4 µM (top of the series)
Method in brief: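 Luminescent agonist read-out (One-Glo, 30-minute room-temperature incubation) following 18-hour compound treatment at 37 C of the ERR cell line, which had been plated 6 hours before dosing.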

[7] = qHTS RealTime-Glo MT Cell Viability Assay in HepG2 cells - 24 hour (AID 1224867); also: nearly all actives have a fitted effect of over 50% in size
Method in brief: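 Tox21 10K library screened in qHTS format on HepG2 cells carrying RealTime-Glo reagents. Compounds were added after a 5 h preincubation, and the luminescent signal from continuous culture was measured repeatedly during 40 h treatment.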

[8] = qHTS RealTime-Glo MT Cell Viability Assay in HEK293 cells - 32 hour (AID 1224868); also: nearly all actives have a fitted effect of over 50% in size; also: potency is read from the fitted curve at half-maximal effect; as to activity change, negative = cytotoxic: top concentration of the series differs between compounds
Method in brief: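 Luminescence generated by NanoLuc from substrate produced by living HEK293 cells served as the viability signal. Each value reflects the reading at its stated time point during continuous 40 h compound exposure at 37 C.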

[9] = A CellTox Green Cytotoxicity Assay to monitor cytotoxicity in HEK293 cells - 0 hour (AID 1224869); also: nearly all actives have a fitted effect of over 50% in size
Method in brief: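 Fluorescence from a DNA-binding dye excluded by viable cells was measured repeatedly in the same HEK293 wells (600 cells/well) during continuous compound exposure at 37 C. Each assay gives one read point: 0, 8, 16, 24, 32 or 40 h.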

[10] = qHTS RealTime-Glo MT Cell Viability Assay in HepG2 cells - 40 hour (AID 1224870); also: nearly all actives have a fitted effect of over 50% in size
Method in brief: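 Real-time viability: cells seeded at 600 per well together with NanoLuc and cell-permeant prosubstrate, compounds added after 5 h incubation. Luminescence tracked at 0, 8, 16, 24, 32 and 40 h of exposure.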
% is scaled to controls: 0 for no effect and ±100 for the full control effect.

N#CC1(N=NC2(C#N)CCCCC2)CCCCC1
inactive: Potency [1] | Potency [2] | outcome [3] | Potency [4] | Potency [5] | activity change, positive = activation [6] -5.87% | Potency [7] | Potency [8] | Potency [9] | Potency [10]

COc1cc(C[C@@H](C)N)c(OC)cc1Br
inactive: Potency [1] | Potency [2] | outcome [3] | Potency [4] | Potency [5] | Potency [7] | Potency [8] | Potency [9] | Potency [10]

Nc1cc(Cl)cc(C(=O)O)c1Cl
inactive: Potency [1] | Potency [2] | outcome [3] | Potency [4] | Potency [5] | Potency [7] | Potency [8] | Potency [9] | Potency [10]

CCCN(CCC)C(=O)Cc1c(-c2ccc(Cl)cc2)nc2ccc(Cl)cn12
active: Potency [8] 5.35 µM
inactive: Potency [1] | Potency [2] | outcome [3] | Potency [4] | Potency [7] | Potency [9] | Potency [10]

O=C(O)c1ccc(=O)[nH]c1
inactive: Potency [1] | Potency [2] | outcome [3] | Potency [4] | Potency [5] | Potency [7] | Potency [8] | Potency [9] | Potency [10]

COc1ccc(C(O)(c2cncnc2)C2CC2)cc1 (stereo not drawn)
inactive: Potency [1] | Potency [2] | outcome [3] | Potency [4] | Potency [5] | Potency [7] | Potency [8] | Potency [9] | Potency [10]

NNCCO
inactive: Potency [1] | Potency [2] | outcome [3] | Potency [4] | Potency [5] | Potency [7] | Potency [8] | Potency [9] | Potency [10]

N#CC(C#N)=C(C#N)C#N
inactive: Potency [1] | Potency [2] | outcome [3] | Potency [4] | Potency [5] | activity change, positive = activation [6] -1.38% | Potency [7] | Potency [8] | Potency [9] | Potency [10]

C=CCOC(=O)C(C)(C)OC(=O)c1cc(-n2c(=O)cc(C(F)(F)F)n(C)c2=O)ccc1Cl
active: Potency [5] 26.8 µM
inactive: Potency [1] | Potency [2] | outcome [3] | Potency [4] | activity change, positive = activation [6] -42.4% | Potency [7] | Potency [9] | Potency [10]

ClCc1ccccc1Cl
inactive: Potency [1] | Potency [2] | outcome [3] | Potency [4] | Potency [5] | Potency [7] | Potency [8] | Potency [9] | Potency [10]

O=[N+]([O-])c1cc(Cl)c(Cl)cc1Cl
inactive: Potency [1] | Potency [2] | outcome [3] | Potency [4] | Potency [5] | Potency [7] | Potency [8] | Potency [9] | Potency [10]

c1ccc2c(c1)sc1ccccc12
inactive: Potency [1] | Potency [2] | outcome [3] | Potency [4] | Potency [5] | Potency [7] | Potency [8] | Potency [9] | Potency [10]

CN(C)C(=O)Nc1cccc(OC(=O)NC(C)(C)C)c1
inactive: Potency [1] | Potency [2] | outcome [3] | Potency [4] | Potency [7] | Potency [8] | Potency [9] | Potency [10]

Nc1c(Br)cc(Br)c2c1C(=O)c1ccccc1C2=O
inactive: activity change, negative = cytotoxicity [1] 1.81% [at 15.8 µM] | activation (H2AX phosphorylation) [2] 2.27% [at 31.6 µM] | activation [3] 0.237% [at 15.8 µM] | activity change, negative = cytotoxicity [4] -4.33% [at 31.6 µM] | activity, negative = inhibition [5] 31.1% [at 19 µM] | activity change, negative = cytotoxicity [7] -0.948% [at 15.8 µM] | cytotoxicity [9] -2.18% [at 15.8 µM] | activity change, negative = cytotoxic [10] 16.3% [at 15.8 µM]

C=C(C)C(=O)OCCCCOC(=O)C(=C)C
inactive: Potency [1] | Potency [2] | outcome [3] | Potency [4] | Potency [5] | activity change, positive = activation [6] 2.2% | Potency [7] | Potency [8] | Potency [9] | Potency [10]

CCC1(CCC(C)C)C(=O)NC(=O)NC1=O
inactive: Potency [1] | Potency [2] | outcome [3] | Potency [4] | Potency [7] | Potency [8] | Potency [9] | Potency [10]

O=C(N[C@H]1CN2CCC1CC2)c1ccc2c(c1)OCCO2
inactive: Potency [1] | Potency [2] | outcome [3] | Potency [4] | Potency [5] | Potency [7] | Potency [8] | Potency [9] | Potency [10]

CC(C)(C)OOC(C)(C)CCC(C)(C)OOC(C)(C)C
inactive: Potency [1] | Potency [2] | outcome [3] | Potency [4] | Potency [5] | activity change, positive = activation [6] 2.37% | Potency [7] | Potency [8] | Potency [9] | Potency [10]

C[Si](Cn1cncn1)(c1ccc(F)cc1)c1ccc(F)cc1
inactive: Potency [1] | Potency [2] | outcome [3] | Potency [7] | Potency [9] | Potency [10]
active: Potency [4] 104 µM | Potency [5] 28.2 µM and 30.6 µM | Potency [8] 25.4 µM and 21.9 µM

CCOP(=S)(OCC)Oc1ccc(S(C)=O)cc1 (stereo not drawn)
inactive: Potency [1] | Potency [2] | outcome [3] | Potency [4] | Potency [5] | Potency [7] | Potency [8] | Potency [9] | Potency [10]

Clc1ccccc1
inactive: Potency [1] | Potency [2] | outcome [3] | Potency [4] | activity change, positive = activation [6] 5.28% | Potency [7] | Potency [8] | Potency [9] | Potency [10]

CCCCCl
inactive: Potency [1] | Potency [2] | outcome [3] | Potency [4] | Potency [5] | activity change, positive = activation [6] -0.331% | Potency [7] | Potency [8] | Potency [9] | Potency [10]

CCCCOC(=O)CCC(=O)OCCCC
inactive: Potency [1] | Potency [2] | outcome [3] | Potency [4] | Potency [5] | Potency [7] | Potency [8] | Potency [9] | Potency [10]
